Laboratory results published in PubChem BioAssay (NCATS).
Inconclusive results are not listed. Activity calls are given as the source filed them. Calls follow the shape of the dose curve; as a rule, active = well fitted inhibition curve with a large enough effect; inconclusive = small, poorly fitted or top-dose-only effect; inactive = no such curve, though single readings can be large or run the other way.

What follows are compounds tested against Retinaldehyde dehydrogenase 3 (Homo sapiens) (UniProt P47895) (assay: qHTS for Inhibitors of the Aldehyde Dehydrogenase Family (ALDH1A3) Primary screen (AID 2061315;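 also: plate controls were DMSO vehicle for no effect and reference inhibitor for full effect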)). Conditions: ALDH inhibition qHTS; series mostly up to 56 µM; activity change, negative = inhibition: at the top concentration.

Row | Structure (SMILES) | activity change, negative = inhibition
1 | Cc1c(P(=S)(c2ccccc2)c2ccccc2)c2ccccc2n1C(=O)NCc1ccc(F)cc1 | 5.88% (inactive)
2 | O=S1(=O)N=C(Oc2cccc(Br)c2)c2ccccc21 | -20.6% (inactive)
3 | CCN1CCN(c2cccc(Nc3nn4c(=O)c5ccccc5nc4s3)c2)CC1 | -6.27% (inactive)
4 | COc1ccccc1/C=C/C(=O)NCCc1nc2ccccc2n1CCOc1ccc(C)cc1 | 1.61% (inactive)
5 | Cn1nnnc1Sc1ncnc2scc(-c3ccc(Cl)cc3)c12 | -4.13% (inactive)
6 | COc1cc(O)c(C(CC(=O)N2CCC(Cc3ccccc3)CC2)c2ccc3c(c2)OCO3)c(OC)c1 (stereo not drawn) | 13.6% [at 114 µM] (inactive)
7 | O=C(Cn1nc(C2CC2)ccc1=O)NCCc1ccccc1 | -1.63% (inactive)
8 | Cc1cc2c(s1)c1cnn(Cc3ccccc3F)c(=O)c1n2C(C)C | 34.7% (inactive)
9 | O=C(NCc1nnc(-c2cc3ccccc3[nH]2)s1)c1ccccc1 | -5.05% (inactive)
10 | O=C1CCCC2=C1C(c1[nH]ncc1Cl)N=C(Nc1ccccc1)N2 (stereo not drawn) | 1.66% (inactive)
11 | CCc1nnc(NS(=O)(=O)c2ccc(NC(=S)NC(=O)/C=C/c3ccc(F)cc3)cc2)s1 | 8.24% (inactive)
12 | O=C1CCCC2=C1C(c1[nH]ncc1Cl)N=C(Nc1cccnc1)N2 (stereo not drawn) | -2.49% (inactive)
13 | Cc1ccc(OCCn2c(CCNC(=O)C3CCC3)nc3ccccc32)cc1 | 5.02% (inactive)
14 | CC(=O)/C=C/[C@H]1[C@](C)(O)[C@@H](O)[C@H](O)C2C(C)(C)CCC[C@@]21C (stereo partly drawn) | -0.219% (inactive)
15 | O=C(O)c1ccnc2c(O)cccc12 | 17.9% (inactive)
16 | CCOC(=O)c1c(-c2ccc(OC)cc2)csc1NC(=O)C1CCCO1 (stereo not drawn) | 15.1% (inactive)
17 | O=C1c2ccccc2C(=O)N1c1cccc(O)c1 | -7.45% (inactive)
18 | Cc1csc(CNc2ncnc3ccc(-c4ccc5c(c4)OCO5)cc23)n1 | 13.5% (inactive)
19 | Cc1cc(C)n2ncc(C(=O)Nc3ccc4c(c3)OCCO4)c2n1 | 13.4% (inactive)
20 | COCCN(CCOC)c1nc(C)nc2c1nc(-c1ccccc1)n2CCCN1CCCCC1C (stereo not drawn) | 16.6% (inactive)
21 | Cc1ccc(NC(=O)c2ccc3c(c2)CCC(=O)N3)cc1C | 3.68% (inactive)
22 | CC(=O)N1CCc2cc(S(=O)(=O)N3CCN(S(=O)(=O)c4c(F)cccc4F)CC3)ccc21 | 1.31% (inactive)
23 | CN(C)[S+](=O)([O-])c1ccc(-c2ccc(=O)n(CC(=O)NCCc3ccccc3)n2)cc1 | -15.8% (inactive)
